Source: PubChem
POLI inh: DNA polymerase iota (human) inhibition | Pol iota fluorescent replication assay, 10 min | Potency, µM (series often up to 115 µM), for the others: top-dose activity, negative = inhibition, hits mostly inhibitors | 390,000 compounds, 1% hits | Q9UNA4; note: potency is the fitted concentration of half-maximal effect
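Fluorescent replication assay read twice, at 0 min and 10 min after adding 50 nM (final) substrate. Enzyme (10 nM) and compounds were first incubated 15 min at room temperature; enzyme-free buffer wells were negative controls.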
POLB inh: blocks human DNA polymerase beta activity | Pol beta primer extension/strand displacement, fluorescence kinetic | Potency, µM (top dose mostly 114 µM), inactives show top-dose activity change, negative = inhibition, usual class: inhibitors | 340,000 compounds, 1.3% hits; note: potency is the fitted concentration of half-maximal effect; % is set by controls: 0 for no effect and ±100 for the full control effect
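Pol beta (10 nM) and compounds were preincubated 15 min at room temperature, then 50 nM substrate (final) started primer extension/strand displacement. Reads were taken at 0 and 10 min; concentration-response data were fitted to a four-parameter Hill equation.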
Pol kappa inh-1: inhibitors of human DNA polymerase kappa; purified Pol kappa, fluorescent DNA synthesis assay, 10 min; Potency, µM (doses to about 107 µM), for the others: at the top dose activity, negative = inhibition, actives largely listed as inhibitors; 400,000 compounds, 0.53% hits; note: potency is the fitted concentration of half-maximal effect; % is set by controls: 0 for no effect and ±100 for the full control effect
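Fluorescent qHTS in 1536-well format: enzyme (10 nM) and compound sat 15 min at room temperature before 50 nM substrate (final) was added. Signal taken at 0 and 10 min; no-enzyme buffer wells were negative controls.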
WRN helicase inh: blocks human WRN helicase; Potency, µM (highest dose often 114 µM), without a hit: at the highest dose activity change, negative = inhibition, most hits filed as inhibitors; AID 651768; Q14191; 360,000 compounds, 0.46% hits; WRN helicase unwinding, fluorescent forked duplex, kinetic; note: potency is the fitted concentration of half-maximal effect; % is set by controls: 0 for no effect and ±100 for the full control effect; nearly all actives have a fitted effect of over 55% in size
Target sequence (Q14191 whole entry, looked up): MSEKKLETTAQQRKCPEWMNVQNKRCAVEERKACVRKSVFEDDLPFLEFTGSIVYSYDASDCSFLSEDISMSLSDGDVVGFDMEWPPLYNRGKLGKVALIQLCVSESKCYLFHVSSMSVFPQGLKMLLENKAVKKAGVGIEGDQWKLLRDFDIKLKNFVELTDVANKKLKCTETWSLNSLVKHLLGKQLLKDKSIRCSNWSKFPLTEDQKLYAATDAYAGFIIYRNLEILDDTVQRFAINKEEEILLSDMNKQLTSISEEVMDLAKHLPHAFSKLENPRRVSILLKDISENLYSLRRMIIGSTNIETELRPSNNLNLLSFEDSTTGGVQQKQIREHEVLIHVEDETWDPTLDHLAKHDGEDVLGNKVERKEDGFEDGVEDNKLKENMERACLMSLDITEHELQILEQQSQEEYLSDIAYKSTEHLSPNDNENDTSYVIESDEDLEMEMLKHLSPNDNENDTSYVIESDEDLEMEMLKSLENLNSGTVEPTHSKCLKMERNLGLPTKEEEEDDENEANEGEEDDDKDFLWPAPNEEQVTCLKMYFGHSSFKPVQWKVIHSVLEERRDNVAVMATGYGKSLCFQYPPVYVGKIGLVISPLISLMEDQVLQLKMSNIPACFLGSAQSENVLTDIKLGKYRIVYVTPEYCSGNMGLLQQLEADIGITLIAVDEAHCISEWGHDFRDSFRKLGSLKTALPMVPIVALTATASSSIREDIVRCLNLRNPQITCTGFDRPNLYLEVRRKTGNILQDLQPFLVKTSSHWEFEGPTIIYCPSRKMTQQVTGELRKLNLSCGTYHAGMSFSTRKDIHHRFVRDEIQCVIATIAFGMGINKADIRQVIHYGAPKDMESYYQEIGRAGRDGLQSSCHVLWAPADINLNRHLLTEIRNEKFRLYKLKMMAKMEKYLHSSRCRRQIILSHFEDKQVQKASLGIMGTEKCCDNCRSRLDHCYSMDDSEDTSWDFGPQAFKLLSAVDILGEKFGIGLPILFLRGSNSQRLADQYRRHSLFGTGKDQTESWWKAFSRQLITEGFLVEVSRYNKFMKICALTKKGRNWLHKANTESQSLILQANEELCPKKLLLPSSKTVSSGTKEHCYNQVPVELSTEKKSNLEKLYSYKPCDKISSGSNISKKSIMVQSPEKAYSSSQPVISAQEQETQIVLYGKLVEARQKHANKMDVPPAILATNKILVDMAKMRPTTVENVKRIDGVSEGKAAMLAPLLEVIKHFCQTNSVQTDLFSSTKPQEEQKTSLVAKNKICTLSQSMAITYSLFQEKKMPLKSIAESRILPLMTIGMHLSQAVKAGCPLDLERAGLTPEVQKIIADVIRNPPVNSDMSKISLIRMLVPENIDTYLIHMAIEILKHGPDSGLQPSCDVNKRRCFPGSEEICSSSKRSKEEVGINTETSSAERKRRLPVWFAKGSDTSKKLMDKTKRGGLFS
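WRN at 20 nM final was preincubated with compound for 15 min at room temperature; reaction started with 100 nM forked duplex oligonucleotide carrying fluorophore and quencher plus 2 mM ATP (final). Unwinding followed kinetically by red fluorescence (ex 525/em 598 nm).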
PI5P4K alpha inh: inhibitors of human PI5P4K alpha. P48426. PI5P4Kalpha enzyme, ADP-Glo luminescence, 60 min; active compounds read low. max response, %. 330,000 compounds, 1.2% hits. AID 652105; active = max response of -50% or lower; inconclusive = between -30% and -50%; inactive = -30% or higher; note: value at the top dose of about 77 µM; % is set by controls: 0 for no effect and ±100 for the full control effect
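ADP-Glo luminescence end-point after a 60 min room-temperature kinase reaction. PI5P4Kalpha and substrate in HEPES pH 7.4 buffer with EGTA, 0.1% CHAPS and 5% DMSO; ATP at 5 microM final.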
Pol eta inh-1: DNA polymerase eta (human) inhibition. Potency, µM (series often up to 114 µM), without a hit: at the highest dose activity change, negative = inhibition, actives largely listed as inhibitors. recombinant Pol eta, fluorescent DNA replication assay. Q9Y253. AID 588591. 390,000 compounds, 1.2% hits; note: potency is the fitted concentration of half-maximal effect; % is set by controls: 0 for no effect and ±100 for the full control effect
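Pol eta at 10 nM preincubated with compounds 15 min at room temperature; reaction started with fluorescent substrate (50 nM final) and read kinetically at 0 and 10 min.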
GALK confirm: galactokinase (human) inhibition, confirmation | shares compounds with Pol eta inh-1 | AID 2015 | purified GALK, Kinase-Glo ATP depletion luminescence | 150 compounds, 70% hits | Potency, µM (series often up to 115 µM), inactives show top-dose activity, negative = inhibition, hits mostly inhibitors
Redox cycling: counter-screen for GALK inhibitors: redox cycling H2O2 generation; shares compounds with Pol eta inh-1; Phenol red-HRP H2O2 redox cycling, absorbance 600 nm; Potency, µM (doses to about 115 µM), inactives show at the highest dose activity change, negative = H2O2 signal, most hits filed as inhibitors; 150 compounds, 40% hits; AID 2035
HEK293 viability: HEK-293 cytotoxicity, GALK inhibitor secondary | shares compounds with Pol eta inh-1 | HEK-293 viability, ATP luminescence (CellTiter-Glo), 24/48 h | Potency, µM (highest dose often 46.1 µM), for inactives: at the top dose activity change, negative = cytotoxicity, actives largely listed as inhibitors | 170 compounds, 10% hits | AID 2547; note: potency is the fitted concentration of half-maximal effect; % is set by controls: 0 for no effect and ±100 for the full control effect
Pol kappa inh-2: confirmation of human DNA polymerase kappa inhibitors; shares compounds with Pol eta inh-1; purified Pol-kappa, fluorescent strand-displacement substrate; Potency, µM, most hits filed as inhibitors; 920 compounds, 76% hits; note: potency is the fitted concentration of half-maximal effect
Pol eta inh-2: confirmation of human DNA polymerase eta inhibitors | shares compounds with Pol eta inh-1 | Potency, µM, most hits filed as inhibitors | Pol eta primer extension, TAMRA/BHQ fluorescence, 10 min | 2,600 compounds, 64% hits | AID 720502; note: potency is the fitted concentration of half-maximal effect
An asterisk follows results filed as active; ? = inconclusive; . = no result shown; [ ] = another dose, or the depositor's remark. Shown are actives, neighbours in structure and some others; about 2.8% of the full set was active somewhere. Unless noted, calls come from the whole dose curve; as a rule, active = well fitted curve in the direction sought with a large enough effect; inconclusive = small, poorly fitted or top-dose-only effect, or another doubt; inactive = no such curve, though single readings can be large; an effect the other way counts as inactive or inconclusive.

SMILES	POLI inh	POLB inh	Pol kappa inh-1	WRN helicase inh	PI5P4K alpha inh	Pol eta inh-1	Pol eta inh-2	others
Cc1nc(N2CCCC2)ncc1C(=O)Nc1ccccc1	-2%	1%	-11%[60.1 µM]	.	.	.	.
CCOc1ccccc1-c1nc(C(N)=O)c2c(n1)n(-c1ccc3c(c1)OCO3)c(=O)n2C	26%	2%	-2%[60.1 µM]	.	.	-2%	.
COc1ccc(/C=C/C(=O)O)cc1S(=O)(=O)N1CCc2ccccc2C1	?	?	-11%	-5%[11.6 µM]	?	?	?
O=C(NCc1ccco1)c1cccc(NC(=O)c2ccccc2)c1	-2%	1%	-7%	2%	0	-6%	.
N=C1/C(=C\c2coc3ccccc3c2=O)C(=O)N=C2SC(c3ccncc3)=NN12	?	?	7.9µM*	22µM*	-74*	2.8µM*	.	GALK confirm=21µM*;Redox cycling=5%;HEK293 viability=-5%
Cc1ccc(NC(=O)N(Cc2cn(C)c3ccccc23)C2CCCCC2)cc1C	3%	-2%	-10%	.	.	-28%	.
Cc1ccc(C(=O)NC2(O)C(=O)c3ccccc3C2=O)cc1C	2µM*	12%	-9%	-5%[11.6 µM]	3	45µM*	?	GALK confirm=27µM*;Redox cycling=12µM*;HEK293 viability=3%
CCOC(=O)c1c(C)[nH]c(C)c1S(=O)(=O)N1CCC(C(=O)N2CCN(c3cccc(C)c3C)CC2)CC1	22%	?	-7%[60.1 µM]	.	.	-23%	.
CCOc1ccc(CNC(=O)c2cnc3sc(N4CCC(C)CC4)nn3c2=O)cc1OC	-4%	1%	14%	.	.	-4%	.
Cc1ccc(S(=O)(=O)N/N=C\c2ccc(C)o2)cc1	?	40µM*	?	-20%[11.6 µM]	.	45µM*	67*
O=C(O)c1ccc(Cl)c(S(=O)(=O)N(Cc2ccccc2)c2ccccc2)c1	18%	-1%	-9%	-5%	0	-16%	.
O=C(CSc1nnc(-c2ccccc2)c(-c2ccccc2)n1)NCCc1ccccc1	-2%	3%	-3%[60.1 µM]	.	.	-20%	.
O=c1c(O)cc(C2Oc3cc(O)cc(O)c3CC2O)cc2c(C3Oc4cc(O)cc(O)c4CC3O)cc(O)c(O)c12 (stereo not given)	.	.	0.71µM*	.	.	.	.	GALK confirm=5.3µM*;Redox cycling=5.3µM*;HEK293 viability=-2%
C=CCN1C(=O)/C(=C\C=C2\N(C)c3ccccc3C2(C)C)SC1=S	?	?	-9%	?	-3	?	.
CCCNC(=O)COC(=O)/C=C/c1ccco1	-17%	?	-18%	-4%	-5	?	.
Cc1cc(=O)oc2cc(OCC(=O)N3c4ccccc4NC(=O)C3(C)C)ccc12	40µM*	.	?	-1%[11.6 µM]	?	56µM*	?
CC(C)C(CC(=O)NCc1ccco1)c1ccco1 (stereo not given)	?	?	?	?	-13	18µM*	?
C/C=C/COC(=O)c1[nH]c2c(c1C)C(=O)CC(c1ccco1)C2 (stereo not given)	?	22µM*	79µM*	?	-29	22µM*	?
O=c1cc(-c2ccc(O)cc2)oc2ccc3ccccc3c12	40µM*	.	-24%	-24%	-13	?	.	Pol kappa inh-2=?
O=C(Nc1ccc(Br)cc1F)C1CCN(c2nc3ccccc3[nH]2)CC1	10%	12%	-13%[60.1 µM]	.	.	-13%	.
CCC(C(=O)NCCc1ccccc1)n1nc(C)c2sc3ccccc3c2c1=O (stereo not given)	43%	?	-4%	.	.	-11%	.
Cc1ccc(C)c(CNC(=O)c2ccc3c(c2)nc2n3CCC(C)C2)c1 (stereo not given)	14%	-10%	-1%[60.1 µM]	.	.	-12%	.
Cc1cccc(OCC(=O)Nc2nnc(S(=O)(=O)N3CCc4ccccc43)s2)c1	?	18%	?	.	.	89µM*	?
CC(C)(C)c1ccc(C(=O)NCCc2csc3nc(-c4ccccc4F)nn23)cc1	?	-5%	-8%[60.1 µM]	.	.	-18%	.
CCOC(=O)c1sc(NC(=O)C2=COCCO2)c(C#N)c1C	?	.	0%	-18%	-4	-22%	.
SMILES	POLI inh	POLB inh	Pol kappa inh-1	WRN helicase inh	PI5P4K alpha inh	Pol eta inh-1	Pol eta inh-2	others
COC(=O)COc1ccc(C2Nc3c(Cl)ccc(C(=O)O)c3C3C=CCC32)cc1 (stereo not given)	?	?	?	22µM*	-57*	28µM*	48*
CC(/C=C/c1ccco1)=N/NC(=O)Cc1cccs1	32µM*	22µM*	?	?	-52*	18µM*	?
C/C(=N/NC(N)=S)c1cc2ccc(O)cc2oc1=O	?	18%	-15%	-5%	?	-15%	.
CCN(CC)S(=O)(=O)c1cccc(C(=O)Nc2ccccc2C(=O)Nc2ccc(OC)cc2)c1	21%	-7%	-11%[60.1 µM]	.	.	-19%	.
COc1ccc(N2CCN(C(=O)C(C)n3c(=O)cc(C(F)(F)F)c4c(C)nn(C)c43)CC2)cc1 (stereo not given)	13%	2%	-17%	.	.	-10%	.
COc1cc(/C=C2/C(=O)NN(c3cccc(C)c3)C2=O)cc([N+](=O)[O-])c1O	?	?	?	-10%[11.6 µM]	-62*	22µM*	?
Cc1cc(C)n2c(SCC(O)=C(C#N)c3nc4ccccc4[nH]3)nnc2n1	11µM*	.	?	?	-74*	25µM*	?
Cc1ccc(C)c(CN2C(=O)CSc3ccc(C(=O)NCCN4CCOCC4)cc32)c1	106%	-12%	-5%	-5%	-10	-5%	.	GALK confirm=-10%;Redox cycling=-9%;HEK293 viability=1%
C[C@@H]1Cc2c(O)c(O)cc(O)c2C(=O)O1	?	2.8µM*	79µM*	-21%	-27	22µM*	67*
